Assays:
Assay in all cases: PBM binding z-score (relative to random genomic background probes); higher = stronger binding; sequences stand for … in GC…GCGATTGACAGCGTAGAATGAAGG
[1] = test system: FXR:RXRa (NR concentration 270 nM, RXRa partner concentration 90 nM)
Summary of the method: (§1)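 Random background probes are the reference for binding z-scores. These scores derive from regression-normalized fluorescence on custom Agilent 4×180K protein-binding microarrays incubated 1 h with ligand-free nuclear receptor dimers. Binding was detected with antibodies against each partner (one per run).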

[2] = test system: LXRa:RXRa (NR concentration 270 nM, RXRa partner concentration 90 nM)
Summary of the method: as §1

[3] = test system: LXRa homodimer (NR concentration 270 nM)
Summary of the method: as §1

[4] = test system: LXRb:RXRa (NR concentration 270 nM, RXRa partner concentration 90 nM)
Summary of the method: as §1

[5] = test system: LXRb homodimer (NR concentration 270 nM)
Summary of the method: as §1

[6] = test system: PPARa:RXRa (NR concentration 270 nM, RXRa partner concentration 90 nM)
Summary of the method: as §1

[7] = test system: PPARg:RXRa (NR concentration 180 nM, RXRa partner concentration 90 nM)
Summary of the method: as §1

[8] = test system: PPARg:RXRa 270nM:90nM, anti-RXR (NR concentration 270 nM, RXRa partner concentration 90 nM)
Summary of the method: as §1

[9] = test system: PPARg:RXRa 30nM:10nM, anti-RXR (NR concentration 30 nM, RXRa partner concentration 10 nM)
Summary of the method: as §1

[10] = test system: PPARg:RXRa 90nM:30nM, anti-RXR (NR concentration 90 nM, RXRa partner concentration 30 nM)
Summary of the method: as §1

CGGACTGGGGCAAGGTTACCATAACGCACAGCCA
PBM binding z-score [1]: 0.491
PBM binding z-score [2]: 1.02
PBM binding z-score [3]: -0.284
PBM binding z-score [4]: 1.05
PBM binding z-score [5]: -0.449
PBM binding z-score [6]: 2.67
PBM binding z-score [7]: 4.88
PBM binding z-score [8]: 4.78
PBM binding z-score [9]: 2.59
PBM binding z-score [10]: 4.2

CCTGCTAGGTCAATGGTCAGCGAAAGCAGCTCGC
PBM binding z-score [1]: 2.75
PBM binding z-score [2]: 2.4
PBM binding z-score [3]: -0.241
PBM binding z-score [4]: 1.4
PBM binding z-score [5]: 0.134
PBM binding z-score [6]: 3.37
PBM binding z-score [7]: 5.06
PBM binding z-score [8]: 5.2
PBM binding z-score [9]: 3.2
PBM binding z-score [10]: 5.18

CGAACTAGGTCAGAACAGGTCAGTGAAGGATGAT
PBM binding z-score [1]: 2.92
PBM binding z-score [2]: 2.65
PBM binding z-score [3]: 0.47
PBM binding z-score [4]: 1.69
PBM binding z-score [5]: -0.091
PBM binding z-score [6]: 3.73
PBM binding z-score [7]: 5.27
PBM binding z-score [8]: 4.8
PBM binding z-score [9]: 1.67
PBM binding z-score [10]: 4.11

CGTCAAAGTTCAAGGTAACGTAGCAGAAAGCAGC
PBM binding z-score [1]: 6.17
PBM binding z-score [2]: 5.74
PBM binding z-score [3]: 2.69
PBM binding z-score [4]: 3.38
PBM binding z-score [5]: 0.96
PBM binding z-score [6]: 4.55
PBM binding z-score [7]: 4.28
PBM binding z-score [8]: 5.21
PBM binding z-score [9]: 2.09
PBM binding z-score [10]: 4.31

CATACTGGGCCAAAGGTCATTGATTCCAATGCTC
PBM binding z-score [1]: 5.32
PBM binding z-score [2]: 5.39
PBM binding z-score [3]: 4.2
PBM binding z-score [4]: 5.17
PBM binding z-score [5]: 1.29
PBM binding z-score [6]: 6.71
PBM binding z-score [7]: 11.9
PBM binding z-score [8]: 10.1
PBM binding z-score [9]: 10.1
PBM binding z-score [10]: 11.1

CAAACTAGGTCACGAATGGTCAAAGTCGAATGAC
PBM binding z-score [1]: 4.48
PBM binding z-score [2]: 5.29
PBM binding z-score [3]: 0.845
PBM binding z-score [4]: 3.46
PBM binding z-score [5]: 0.546
PBM binding z-score [6]: 5.82
PBM binding z-score [7]: 9.24
PBM binding z-score [8]: 7.45
PBM binding z-score [9]: 5.7
PBM binding z-score [10]: 7.36

CCGCGGAGGACAGAAGGTCAGAGCTGTCCGCTTT
PBM binding z-score [1]: 1.22
PBM binding z-score [2]: 1.49
PBM binding z-score [3]: -0.1
PBM binding z-score [4]: 0.955
PBM binding z-score [5]: -1.05
PBM binding z-score [6]: 1.77
PBM binding z-score [7]: -0.261
PBM binding z-score [8]: 0.596
PBM binding z-score [9]: -0.857
PBM binding z-score [10]: 0.289

ATATGTAGGATACATCCGGGTCATTCAGGCTATG
PBM binding z-score [1]: 1.21
PBM binding z-score [2]: 1.31
PBM binding z-score [3]: 0.653
PBM binding z-score [4]: 1.61
PBM binding z-score [5]: 0.399
PBM binding z-score [6]: 2.9
PBM binding z-score [7]: 2.14
PBM binding z-score [8]: 1.77
PBM binding z-score [9]: 0.797
PBM binding z-score [10]: 1.28

ATATGTAGGTTAGCTGGGGTCAATCAGACTAGGC
PBM binding z-score [1]: 4.21
PBM binding z-score [2]: 5.44
PBM binding z-score [3]: 1.4
PBM binding z-score [4]: 4.65
PBM binding z-score [5]: 1.47
PBM binding z-score [6]: 5.14
PBM binding z-score [7]: 5.84
PBM binding z-score [8]: 5.34
PBM binding z-score [9]: 2.61
PBM binding z-score [10]: 4.68

ACTCGGAGGACAAAGGTCATAGCTACGCCAGTGA
PBM binding z-score [1]: 6.1
PBM binding z-score [2]: 5.52
PBM binding z-score [3]: 4.19
PBM binding z-score [4]: 4.73
PBM binding z-score [5]: 0.856
PBM binding z-score [6]: 6.18
PBM binding z-score [7]: 8.47
PBM binding z-score [8]: 7.15
PBM binding z-score [9]: 6.46
PBM binding z-score [10]: 8.09

AGTCATAGTTCATCTAGGTAACGTAAGATATGCT
PBM binding z-score [1]: 2.22
PBM binding z-score [2]: 2.66
PBM binding z-score [3]: 1.11
PBM binding z-score [4]: 1.59
PBM binding z-score [5]: 0.357
PBM binding z-score [6]: 2.84
PBM binding z-score [7]: 2.87
PBM binding z-score [8]: 3.22
PBM binding z-score [9]: 1.32
PBM binding z-score [10]: 2.47

AGTCAAAGTTCATCTAGGTAATGTAAGATATGCT
PBM binding z-score [1]: 6.48
PBM binding z-score [2]: 6.26
PBM binding z-score [3]: 5.38
PBM binding z-score [4]: 4.07
PBM binding z-score [5]: 1.98
PBM binding z-score [6]: 4.95
PBM binding z-score [7]: 6.59
PBM binding z-score [8]: 6.48
PBM binding z-score [9]: 3.67
PBM binding z-score [10]: 5.42

GGTAGCAGGCCATTTGGGTCACTCAATGACGGGC
PBM binding z-score [1]: 0.428
PBM binding z-score [2]: 0.0822
PBM binding z-score [3]: -0.186
PBM binding z-score [4]: 0.118
PBM binding z-score [5]: -0.593
PBM binding z-score [6]: 1.49
PBM binding z-score [7]: 0.828
PBM binding z-score [8]: 0.694
PBM binding z-score [9]: -0.356
PBM binding z-score [10]: 0.275

ATCGAAACGTCGAGGTGAGTATAGAGAAAGGGAA
PBM binding z-score [1]: -0.226
PBM binding z-score [2]: -0.343
PBM binding z-score [3]: -0.626
PBM binding z-score [4]: -0.525
PBM binding z-score [5]: -0.471
PBM binding z-score [6]: -0.00336
PBM binding z-score [7]: 0.304
PBM binding z-score [8]: -0.503
PBM binding z-score [9]: 0.3
PBM binding z-score [10]: -0.335

TGAATGGGGTTAAAGATCAGGGAACGTGGCGTCG
PBM binding z-score [1]: 5.11
PBM binding z-score [2]: 3.48
PBM binding z-score [3]: 0.361
PBM binding z-score [4]: 4.01
PBM binding z-score [5]: 3.3
PBM binding z-score [6]: 5.61
PBM binding z-score [7]: 6.88
PBM binding z-score [8]: 7.24
PBM binding z-score [9]: 5.21
PBM binding z-score [10]: 7.51

CCAGACAGGTGAAAGGTAACTCGGTCTGGTACGC
PBM binding z-score [1]: 0.495
PBM binding z-score [2]: 0.577
PBM binding z-score [3]: -0.368
PBM binding z-score [4]: 0.702
PBM binding z-score [5]: -0.561
PBM binding z-score [6]: 3.46
PBM binding z-score [7]: 5.96
PBM binding z-score [8]: 5.52
PBM binding z-score [9]: 4.56
PBM binding z-score [10]: 6.21

CCGACTGGGGCAGAATGGTTACCATACCATCCGG
PBM binding z-score [1]: -0.449
PBM binding z-score [2]: -0.782
PBM binding z-score [3]: -0.449
PBM binding z-score [4]: -0.838
PBM binding z-score [5]: -1.2
PBM binding z-score [6]: -0.355
PBM binding z-score [7]: 0.778
PBM binding z-score [8]: -0.289
PBM binding z-score [9]: -0.329
PBM binding z-score [10]: -0.35

GCATATAGGTAATACAAGGTGAAAATCCGATTGT
PBM binding z-score [1]: 0.325
PBM binding z-score [2]: 1.44
PBM binding z-score [3]: 0.125
PBM binding z-score [4]: 0.602
PBM binding z-score [5]: -0.207
PBM binding z-score [6]: 1.5
PBM binding z-score [7]: 1.55
PBM binding z-score [8]: 1.09
PBM binding z-score [9]: 0.599
PBM binding z-score [10]: 0.773

GATACAGGGTCAAGGGCAGAGTACGCGTATTGAT
PBM binding z-score [1]: 6.94
PBM binding z-score [2]: 4.74
PBM binding z-score [3]: 0.422
PBM binding z-score [4]: 4.1
PBM binding z-score [5]: 0.257
PBM binding z-score [6]: 5.92
PBM binding z-score [7]: 6.21
PBM binding z-score [8]: 5.97
PBM binding z-score [9]: 2.9
PBM binding z-score [10]: 4.69

GCTTGTAGATCAAGGATAAGAAAGACTAAGCTAA
PBM binding z-score [1]: -0.495
PBM binding z-score [2]: -1.03
PBM binding z-score [3]: -0.557
PBM binding z-score [4]: -0.935
PBM binding z-score [5]: -0.998
PBM binding z-score [6]: -0.619
PBM binding z-score [7]: 0.375
PBM binding z-score [8]: 0.179
PBM binding z-score [9]: -0.00993
PBM binding z-score [10]: -0.0632

ATCTCTAGGTAAAGTTCAGTGTAAGATCGATAGA
PBM binding z-score [1]: 1.55
PBM binding z-score [2]: 2.13
PBM binding z-score [3]: 2.27
PBM binding z-score [4]: 1.55
PBM binding z-score [5]: 1.1
PBM binding z-score [6]: 2.47
PBM binding z-score [7]: 3.17
PBM binding z-score [8]: 4.49
PBM binding z-score [9]: 2.44
PBM binding z-score [10]: 4.28

GATACAGGGTAAGCTAGAGGCCAGAGTATGGAAA
PBM binding z-score [1]: -0.252
PBM binding z-score [2]: -0.448
PBM binding z-score [3]: -0.407
PBM binding z-score [4]: -0.76
PBM binding z-score [5]: -1.15
PBM binding z-score [6]: -0.293
PBM binding z-score [7]: 0.319
PBM binding z-score [8]: -0.0379
PBM binding z-score [9]: -0.0812
PBM binding z-score [10]: -0.0554

CAAACTAGGTCAAGAGGCCAAAGTCCGCTTCCCG
PBM binding z-score [1]: 3.54
PBM binding z-score [2]: 2.84
PBM binding z-score [3]: 0.509
PBM binding z-score [4]: 1.81
PBM binding z-score [5]: -0.0945
PBM binding z-score [6]: 4.7
PBM binding z-score [7]: 7.87
PBM binding z-score [8]: 6.59
PBM binding z-score [9]: 4.48
PBM binding z-score [10]: 6.47
